Assay results from the supplement of paper PMC8728848.
Many of the other results were omitted from the sample, so the strongest signals are more common in it than they were.

Experiments:
Assay in all cases: glycan array binding signal (z-score within array); higher = stronger binding
Settings in all cases: glycan notation: IUPAC condensed, linker removed
[1] = target: Fuc(a1-2)Gal(b1-3)GlcNAc(b1-2)Man(a1-3)[Fuc(a1-2)Gal(b1-3)GlcNAc(b1-2)Man(a1-6)]Man(b1-4)GlcNAc(b1-4)GlcNAc
In short: (§1)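 Glycan array data were curated from 3228 arrays in the Consortium for Functional Glycomics database and kept only where the protein sequence was available. Glycan names were converted to IUPAC-condensed notation, and columns mapping to the same glycan were averaged. The binding signal is a within-array Z-score, averaged across arrays of the same protein sequence at different concentrations or buffers and across linkers. Negative Z-scores can be read as non-binding.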

[2] = target: Fuc(a1-2)Gal(b1-3)[Fuc(a1-4)]GlcNAc(b1-2)Man(a1-3)[Fuc(a1-2)Gal(b1-3)[Fuc(a1-4)]GlcNAc(b1-2)Man(a1-6)]Man(b1-4)GlcNAc(b1-4)GlcNAc
In short: as §1

[3] = target: Fuc(a1-2)[Gal(a1-4)]Gal(b1-4)GlcNAc
In short: as §1

Gal(a1-3)Gal(b1-4)Glc = target: Gal(a1-3)Gal(b1-4)Glc
In short: as §1

Gal(a1-4)Gal(b1-4)GlcNAc = target: Gal(a1-4)Gal(b1-4)GlcNAc
In short: as §1

Gal(b1-3)GalNAc = target: Gal(b1-3)GalNAc
In short: as §1

[4] = target: Gal(b1-4)GlcNAc(a1-6)Gal(b1-4)GlcNAc
In short: as §1

[5] = target: Gal(b1-4)GlcNAc(b1-3)Gal(b1-4)GlcNAc(b1-3)Gal(b1-4)GlcNAc
In short: as §1

[6] = target: Gal(b1-4)GlcNAc(b1-3)[Gal(b1-4)GlcNAc(b1-6)]Gal(b1-4)GlcNAc
In short: as §1

Gal3S(b1-3)GlcNAc = target: Gal3S(b1-3)GlcNAc
In short: as §1

[7] = target: Gal3S(b1-3)[Fuc(a1-4)]GlcNAc
In short: as §1

Gal3S4S(b1-4)GlcNAc = target: Gal3S4S(b1-4)GlcNAc
In short: as §1

Gal6S(b1-4)GlcNAc = target: Gal6S(b1-4)GlcNAc
In short: as §1

Gal6S(b1-4)GlcNAc6S = target: Gal6S(b1-4)GlcNAc6S
In short: as §1

GalNAc(a1-3)Gal = target: GalNAc(a1-3)Gal
In short: as §1

[8] = target: GalNAc(b1-4)GlcNAc(b1-2)Man(a1-3)[GalNAc(b1-4)GlcNAc(b1-2)Man(a1-6)]Man(b1-4)GlcNAc(b1-4)GlcNAc
In short: as §1

GlcA(b1-3)GlcNAc = target: GlcA(b1-3)GlcNAc
In short: as §1

GlcA(b1-6)Gal = target: GlcA(b1-6)Gal
In short: as §1

[9] = target: GlcNAc(b1-4)GlcNAc(b1-4)GlcNAc
In short: as §1

[10] = target: Man(a1-3)[Man(a1-6)]Man(a1-6)[Man(a1-3)]Man(b1-4)GlcNAc(b1-4)GlcNAc
In short: as §1

Man(b1-4)GlcNAc = target: Man(b1-4)GlcNAc
In short: as §1

Neu5Ac(a2-3)Gal = target: Neu5Ac(a2-3)Gal
In short: as §1

[11] = target: Neu5Ac(a2-3)Gal(b1-4)[Fuc(a1-3)]GlcNAc
In short: as §1

[12] = target: Neu5Ac(a2-6)Gal(b1-4)GlcNAc(b1-2)Man(a1-3)Man(b1-4)GlcNAc(b1-4)GlcNAc
In short: as §1

[13] = target: Neu5Ac(a2-6)Gal(b1-4)GlcNAc(b1-2)Man(a1-6)[GlcNAc(b1-2)Man(a1-3)]Man(b1-4)GlcNAc(b1-4)GlcNAc
In short: as §1

[14] = target: Neu5Ac(a2-8)Neu5Ac(a2-3)[GalNAc(b1-4)]Gal(b1-4)Glc
In short: as §1

[15] = target: Neu5Ac(a2-8)Neu5Ac(a2-8)Neu5Ac(a2-8)Neu5Ac(a2-3)[GalNAc(b1-4)]Gal(b1-4)Glc
In short: as §1

[16] = target: Neu5Gc(a2-3)Gal(b1-4)GlcNAc
In short: as §1

B1: Adiponectin (Rattus norvegicus), Q8K3R4 (protein)
chain: MLLLQALLFLLILPSHEGITATEGPGALVPPPKETCAGWMAGIPGYPGHNGIPGRDGRDGTPGEKGEKGDAGVLGPKGDPGDAGMTGAEGPRGFPGTPGRKGEPGEAAYMYHSAFSVGLETRVTVPNVPIRFTKIFYNQQNHYDGSTGKFHCNIPGLYYFSYHITVYMKDVKVSLFKKDKAVLFTYDQYQEKNVDQASGSMLLHLEVGDQVWLQVYGEGDNNGLYADNVNDSTFTGFLLYHDTN
- glycan array binding signal (z-score) [1]: 4.69
- glycan array binding signal (z-score) [2]: 2.87
- glycan array binding signal (z-score) [3]: -0.75
- glycan array binding signal (z-score) (Gal(a1-3)Gal(b1-4)Glc): 2.17
- glycan array binding signal (z-score) (Gal(a1-4)Gal(b1-4)GlcNAc): -0.311
- glycan array binding signal (z-score) (Gal(b1-3)GalNAc): -0.573
- glycan array binding signal (z-score) [4]: -0.335
- glycan array binding signal (z-score) [5]: 3.09
- glycan array binding signal (z-score) [6]: 0.332
- glycan array binding signal (z-score) (Gal3S(b1-3)GlcNAc): -0.814
- glycan array binding signal (z-score) [7]: 1.13
- glycan array binding signal (z-score) (Gal3S4S(b1-4)GlcNAc): 0.706
- glycan array binding signal (z-score) (Gal6S(b1-4)GlcNAc): 1.04
- glycan array binding signal (z-score) (Gal6S(b1-4)GlcNAc6S): -0.915
- glycan array binding signal (z-score) (GalNAc(a1-3)Gal): 2.96
- glycan array binding signal (z-score) [8]: 4.32
- glycan array binding signal (z-score) (GlcA(b1-3)GlcNAc): -0.577
- glycan array binding signal (z-score) (GlcA(b1-6)Gal): -0.389
- glycan array binding signal (z-score) [9]: 4.87
- glycan array binding signal (z-score) [10]: -0.767
- glycan array binding signal (z-score) (Man(b1-4)GlcNAc): 0.155
- glycan array binding signal (z-score) (Neu5Ac(a2-3)Gal): 0.212
- glycan array binding signal (z-score) [11]: 0.007
- glycan array binding signal (z-score) [12]: 0.717
- glycan array binding signal (z-score) [13]: -0.838
- glycan array binding signal (z-score) [14]: 0.022
- glycan array binding signal (z-score) [15]: 0.861
- glycan array binding signal (z-score) [16]: -0.295
